Compound activity from PubChem BioAssay.
Compounds with a hit are over-represented: about 6.2% of the library has one in this group of screens.
FMDV antiviral: High Throughput Screening for Foot and Mouth Disease Virus Antivirals. FMDV antiviral cell-based qHTS. Potency, µM (doses to about 57.9 µM), without a hit: at the top dose activity change, negative = inhibition, actives largely listed as inhibitors. 410,000 compounds, 1.2% hits. AID 1159524, 2015; calls by dose curve; tested in HEK293T cells; note: read-out not given here; potency is the fitted concentration of half-maximal effect; nearly all actives have a fitted effect of over 45% in size
MARV entry inh: qHTS for inhibitors of binding or entry into cells for Marburg Virus. Marburg virus pseudotyped entry inhibition, cell reporter. Potency, µM (series often up to 37.8 µM), without a hit: at the top dose activity change, negative = inhibition, actives largely listed as inhibitors. 300,000 compounds, 1.8% hits; calls by dose curve; tested in HEK293 cells; note: potency is the fitted concentration of half-maximal effect
Lassa entry inh: qHTS for Inhibitors of binding or entry into cells for Lassa Virus. Lassa virus pseudotype entry inhibition, cell reporter. 300,000 compounds, 1.2% hits. Potency, µM (titrated, usually from 37.9 µM), for the others: top-dose activity change, negative = inhibition, usual class: inhibitors; calls by dose curve; tested in HEK293 cells; note: potency is the fitted concentration of half-maximal effect; nearly all actives have a fitted effect of over 50% in size
HCMV inh: qHTS Assay for inhibitors of the human cytomegalovirus (HCMV); AID 1259415, 2018; 410,000 compounds, 4.5% hits; HFF cells, HCMV-luciferase reporter, 72 h; stronger effect = lower value; activity change, negative = inhibition, % at 57.5 µM; in the data active = activity change below about -60%; inconclusive = no clear call, values can overlap the other calls; inactive = above about -39%
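Screen run at 2 compound doses on HFFs infected with reporter HCMV, MOI 1 PFU/cell. Luciferase activity from cell lysates at 72 h post infection gave inhibition relative to buffer-only and Salinomycin wells.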
An asterisk follows results filed as active; u = inconclusive; x = not tested or not shown; + = active, no number; [ ] = dose if it differs, or a comment. % is set by controls: 0 for no effect and ±100 for the full control effect.

SMILES | FMDV antiviral | MARV entry inh | Lassa entry inh | HCMV inh
Cc1cc(C)c(NS(=O)(=O)c2cc(-c3cnc(C4CC4)o3)ccc2C)c(C)c1 | 11% | x | -17%[46.1 µM] | -13
COc1cccc(CNC(=O)c2c(C)oc3ncnc(N4CCOCC4)c23)c1 | -8% | x | u | -13
CCN1CCCC1CNC(=O)c1csc2c1CCCC2 (stereo unspecified) | x | 23µM* | -14% | 53
Cc1ccc(S(=O)(=O)N2CCN(c3ccc(C(F)(F)F)cc3[N+](=O)[O-])CC2)cc1 | u | 8.9µM* | u | -77*
COc1ccc(CCNC(=O)C(=O)NCC(c2cccs2)S(=O)(=O)c2ccc(F)cc2)cc1 (stereo unspecified) | 40µM* | x | u | -30
CC1=C(c2ccc(Cl)cc2)S(=O)(=O)N=C1N1CCN(c2cccc(C(F)(F)F)c2)CC1 | -15% | u | -23%[46.1 µM] | -60*
CC1CC(C)CN(C(=O)c2ccc3c(c2NCCO)C(=O)c2ccccc2C3=O)C1 (stereo unspecified) | -21% | 10µM* | u | -13
Cc1cccc(S(=O)(=O)N[C@@H]2CC[C@@H](CCNS(=O)(=O)c3ccccc3F)O[C@@H]2CO)c1 | -3% | x | x | -37
CC(=O)Nc1cccc(NC(=O)Cc2cccs2)c1 | 5% | x | x | 29
COc1nc(OC)nc(Oc2ccc(Cl)cc2[N+](=O)[O-])n1 | -17% | -2% | -3% | 19
O=C(Nc1cccc2ncccc12)c1cccc(F)c1 | -23% | 10% | 20% | -12
O=C(CSc1ccccc1)NCC1(N2CCOCC2)CCCCC1 | 0% | -29% | 1% | -77*
COc1ccc(Cl)cc1NC(=O)Cn1c(=O)n(CCC(=O)NCc2ccc3c(c2)OCO3)c(=O)c2ccccc21 | 18% | -20%[46.1 µM] | -1%[46.1 µM] | -64*
Cc1occc1-c1nnc(SCC(=O)c2ccc(F)cc2)n1Cc1ccco1 | -4% | 0% | -12% | -10
CN(CC1CCCO1)S(=O)(=O)c1ccc(C(=O)Nc2ccccc2F)cc1 (stereo unspecified) | 12% | 0% | -22% | -12
Cc1[nH]c(C)c2c(=O)n(Cc3ccc(Cl)cc3)ncc12 | -23% | x | x | u
O=C1NC(=O)c2cc(Nc3ccccc3)c(Nc3ccccc3)cc21 | x | 23µM* | u | x
COc1ccc(/C=C2\SC(=S)N(CCC(=O)N(CCO)c3ccccc3)C2=O)cc1OC | -19% | x | x | -60*
O=C(Nc1ccc(F)cc1)Nc1cccc(Br)c1 | 26% | x | x | -88*
COc1cc2c(cc1OC)C(C)N(C(C)=O)CC2 (stereo unspecified) | x | 4% | 13% | 107
CN1[C@@H]2CC[C@H]1CC(OC(c1ccccc1)c1ccccc1)C2 (stereo partly specified) | 0% | 5µM* | x | x
COc1ccccc1-c1cc(C(F)(F)F)nc(S(=O)(=O)CCCC(=O)Nc2ccc(F)c(Cl)c2)n1 | 0% | 24%[46.1 µM] | 4%[46.1 µM] | 10
Cc1ccc(-n2cc(CNCCc3cscn3)c(-c3ccc(F)cc3)n2)cc1 | -7% | 13µM* | u | -30
COC(=O)/C=C/c1ccc2c(c1)S(=O)(=O)N(Cc1ccc(OC)cc1)[C@H]2CC(=O)OC | 2% | x | x | -8
O=C(CCc1ccccc1)NNC(=S)NC(=O)c1ccccc1 | x | u | -25% | -101*
SMILES | FMDV antiviral | MARV entry inh | Lassa entry inh | HCMV inh
CCCCn1c(C)nc2cc(S(=O)(=O)N3CCOCC3)ccc21 | 0% | x | x | -24
O=C1CC(c2ccc3c(c2)OCO3)Sc2nc3ccccc3n21 (stereo unspecified) | 18µM* | u | u | u
Cc1cc(C)c2c(NC(=O)CCl)nn(C)c2n1 | u | u | u | -110*
Cn1cccc1CNC1CCCCC1 | x | 17% | -3% | -1
FC(F)Oc1ccc(C2=Nn3c(nnc3-c3ccccc3Cl)SC2)cc1OCC1CC1 | 0% | x | x | 21
COc1ccc(-c2nc3sc(CCNS(=O)(=O)c4ccccc4)c(C)n3n2)cc1 | u | x | -30%[46.1 µM] | u
